Gal4-VP16 FLuc: counter-screen for ROR gamma inhibitors: Gal4-VP16 reporter; Drosophila S2 Gal4-VP16 UAS-luciferase, luminescence, 20 h; Potency, µM (highest dose often 53.6 µM), inactives show at the top dose activity, negative = inhibition, actives largely listed as inhibitors; hit rate 3.5% among 310,000; AID 2546;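 also: Gal4-VP16 expression switched on by copper sulfate through the metallothionein promoter; nearly all actives have a fitted effect of over 50% in size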
NPSR antag: neuropeptide S receptor (human) antagonism, cAMP | Q6W5P4 | CHO-NPSR cells, cAMP TR-FRET, antagonist mode | Potency, µM (series often up to 38.3 µM), inactives show at the highest dose activity change, negative = inhibition, actives largely listed as inhibitors | hit rate 1% among 220,000; also: nearly all actives have a fitted effect of over 50% in size
B2AR arrestin: agonists driving beta-arrestin recruitment to human beta2-adrenergic receptor; P07550; beta-arrestin recruitment to beta2AR, cell-based reporter; Potency, µM (highest dose often 46.1 µM), for the others: at the top dose activation, most hits filed as activators; hit rate 0.02% among 330,000; AID 492947;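 also: 0% = DMSO controls and full agonism = EC100 isoproterenol or metaproterenol; nearly all actives have a fitted effect of over 65% in size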
Target sequence (P07550 whole entry, looked up): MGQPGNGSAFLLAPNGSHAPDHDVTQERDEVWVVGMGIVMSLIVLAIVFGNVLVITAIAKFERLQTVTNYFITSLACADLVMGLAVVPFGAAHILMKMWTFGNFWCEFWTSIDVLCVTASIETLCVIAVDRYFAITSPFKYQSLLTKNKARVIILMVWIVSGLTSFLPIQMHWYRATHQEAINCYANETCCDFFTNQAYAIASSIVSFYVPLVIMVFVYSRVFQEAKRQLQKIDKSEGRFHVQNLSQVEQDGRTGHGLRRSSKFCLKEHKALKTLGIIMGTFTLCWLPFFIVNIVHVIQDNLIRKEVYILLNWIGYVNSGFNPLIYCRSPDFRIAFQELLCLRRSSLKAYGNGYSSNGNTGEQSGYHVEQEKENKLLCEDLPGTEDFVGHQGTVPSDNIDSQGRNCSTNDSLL
RORg inh: ROR gamma (mouse) transcription inhibition; P51450; hit rate 5.4% among 310,000; Drosophila S2 Gal4-RORgamma UAS-luciferase reporter, 20 h; AID 2551; Potency, µM (series often up to 53.6 µM), without a hit: at the top dose activity change, negative = inhibition, most hits filed as inhibitors; also: nearly all actives have a fitted effect of over 60% in size
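Compounds are pin-transferred onto Drosophila Schneider cells expressing a copper-inducible Gal4–ROR gamma transactivation domain fusion. After 1 hr, copper sulfate is added to 700 uM final; luciferase is read 20 hr later.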
The depositor's hits bear a star; ? = inconclusive; nt = no result given; [ ] = another dose, or the depositor's remark. A selection: hits, their analogues and other compounds. The true share with any hit is near 5.7%. Calls follow the shape of the dose curve; as a rule, active = well fitted curve in the direction sought with a large enough effect; inconclusive = small, poorly fitted or top-dose-only effect, or another doubt; inactive = no such curve, though single readings can be large; an effect the other way counts as inactive or inconclusive. Unless noted, % is scaled to controls: 0 for no effect and ±100 for the full control effect; potency is read from the fitted curve at half-maximal effect.

SMILES	Gal4-VP16 FLuc	NPSR antag	B2AR arrestin	RORg inh
Cc1ccc(C(=O)CSc2nc(O)cc(=O)[nH]2)cc1C	-4%	nt	0%	-8%
COc1cc2[nH]c(=S)n(CC3CCCO3)c(=O)c2cc1OC (centres undefined)	?	-13%[46.1 µM]	0%	?
Cc1cccc(C)c1NC(=S)N(c1ccccc1)C(C)C	-7%	-7%	-1%	-14%
CCCc1nnc(SCC(=O)Nc2ccc(NC(C)=O)cc2)n1-n1cccc1	nt	nt	0%	nt
CCn1cc(C2=NC(CC(C)C)CO2)c2ccccc21 (centres undefined)	?	-49%	0%	4µM*
Cc1cc(NC(=O)C2CCCC2)n(-c2nc3ccccc3[nH]2)n1	1.4µM*	?	-1%	0.63µM*
CC(C)c1ccccc1-n1c(SCc2cc(=O)oc3ccc4ccccc4c23)nnc1-c1cccnc1	?	10µM*	-1%	?
CC(C)(C)C(=O)NC(=S)NCc1ccccc1	?	-1%	0%	7.1µM*
CCCn1c(=O)c(C(=O)NCc2ccccn2)c(O)c2ccccc21	?	?	0%	10µM*
COC(=O)c1ccc(OCC(=O)c2ccc(O)cc2O)cc1	0.89µM*	-7%[46.1 µM]	1%	0.079µM*
O=C(Nc1ccc(Br)cc1)c1ccc(F)c(S(=O)(=O)NCc2cccs2)c1	10µM*	?	0%	?
C=CCn1cnc2c(oc3ccccc32)c1=O	-3%	nt	0%	2%
Cc1ccccc1C(=O)NC(C(=O)Nc1nc2c(s1)CCCC2)C(C)C (centres undefined)	20µM*	-20%	0%	?
Oc1c(N=NC(=S)Nc2ccccc2F)c2ccccc2n1Cc1ccc(F)cc1	3.5µM*	-17%	-1%	2.8µM*
N#Cc1cnn(-c2nc3sc4c(c3c(=O)[nH]2)CCCC4)c1N	-14%[0.365 µM]	-1%[46.1 µM]	0%	2.8µM*
O=C(Cc1ccc(Br)cc1)Nc1ccccc1Cl	-9%	3%	0%	-9%
Cc1nc(-n2[nH]c3c(c2=O)CCCC3)[nH]c(=O)c1Cc1ccccc1	2.5µM*	7.9µM*	0%	2.2µM*
O=C1C2CC=CCC2C(=O)N1c1ccc(NCCc2ccc(O)cc2)c([N+](=O)[O-])c1 (centres undefined)	?	-13%	2%	-42%
CCOC(=O)O[C@@H](C)OC(=O)[C@@H]1N2C(=O)[C@@H](NC(=O)[C@@H](N)c3ccccc3)[C@H]2SC1(C)C	0%[17 µM]	nt	nt	0%[2.98 µM]
Cc1oc2cc3oc(=O)c(CCC(=O)NCc4ccccn4)c(C)c3cc2c1C	?	nt	-1%	6.3µM*
CCOc1ccccc1NC(=O)c1c(NC(=O)CNCc2ccco2)sc2c1CCC2	5.6µM*	-29%[46.1 µM]	0%	?
Cc1c(C(C)NC(=O)c2cc(COc3cccc4cnccc34)on2)cnn1C (centres undefined)	13µM*	nt	0%	-27%
CCC(Sc1ccc2nnc(-c3ccc(F)cc3)n2n1)C(=O)OC (centres undefined)	0%	-17%[46.1 µM]	0%	20µM*
N#CC1=C(N)Oc2n[nH]c(-c3cccnc3)c2C1c1ccc([N+](=O)[O-])o1 (centres undefined)	?	-3%	0%	6.3µM*
CCc1sc(C(=O)Nc2ncccc2C)cc1C	-15%	nt	0%	-5%
SMILES	Gal4-VP16 FLuc	NPSR antag	B2AR arrestin	RORg inh
CCOC(=O)Nc1ccc(Oc2ccccc2)cc1	11%	-9%[46.1 µM]	0%	?
CCc1noc(C)c1C(=O)OC(C)C(=O)c1c(C)[nH]c2ccccc12 (centres undefined)	nt	nt	0%	nt
CC(=O)N1CCN(S(=O)(=O)c2cccc(C(=O)NNC(=O)COc3ccc(Cl)cc3C)c2)CC1	nt	nt	0%	nt
O=C(N/C(=C\c1ccco1)C(=O)N1CCCC1CO)c1ccccc1 (centres undefined)	0%	nt	0%	19%
CN(CC(=O)Nc1cccc(S(=O)(=O)N(C)C)c1)Cc1ccccc1	-4%	nt	0%	28%
O=C(Oc1c(CN2CCOCC2)cc(Cl)c2cccnc12)c1ccccc1Cl	3.5µM*	7.9µM*	3.5µM*	0.71µM*
COc1ccccc1CCNC(=O)C(=O)NCC1OCCN1S(=O)(=O)c1ccc(Br)cc1 (centres undefined)	35µM*	14%	0%	?
COc1ccc([C@@H]2[C@@H](O)[C@H](O)[C@@H](C)N2C)cc1OC	-20%	nt	nt	-1%
Clc1ccc(-c2nnc(CSc3nnc(-c4cccs4)n3Cc3ccccc3)o2)cc1	18µM*	-8%	3%	?
Cc1ccc(S(=O)(=O)NCCC2=CCCCC2)cc1C(N)=O	7.9µM*	nt	-1%	?
CN(C(=O)C1CCC(=O)N(Cc2ccccc2F)C1)C1CCOCC1 (centres undefined)	10%	nt	0%	-4%
CCc1ccc(Nc2n[n+](-c3ccccc3)c(-c3ccc(N(CC)CC)cc3)s2)cc1	13µM*	nt	-1%	?
C[C@H]1[C@H](NC(=O)/C(=N/OC(C)(C)C(=O)O)c2csc(N)n2)C(=O)N1S(=O)(=O)O (stereo in doubt)	-2%[17 µM]	nt	nt	9%[2.98 µM]
COc1ccc(CN2CCC(n3nccc3NC(=O)CCOc3ccccc3)CC2)cc1C	-21%	nt	0%	32%
Cc1csc2ncnc(N3CCN(S(=O)(=O)c4cccc(C(F)(F)F)c4)CC3)c12	10µM*	nt	4%	?
Fc1ccc2nc(Nc3nc4c(F)cccc4s3)sc2c1	5.6µM*	-23%	0%	2µM*
Cc1cccc(NC(=O)CSc2nnc3ccc(-c4ccccn4)nn23)c1	nt	nt	-1%	nt
CN(Cc1nccn1C)C(=O)c1cc(COc2ccc3ncccc3c2)on1	?	2%	0%	-39%
Nc1c(C(=O)Nc2nc3ccccc3s2)sc2nc(-c3cccs3)ccc12	-19%	10µM*	0%	18%
CCOC(=O)C1CCN(c2nc(-c3ccccc3)nc3c2oc2ccccc23)CC1	1%	13µM*	-2%	-1%
COc1ccccc1-c1nc(S(=O)(=O)c2ccccc2)c(N2CCOCC2)o1	-1%	nt	0%	-18%
O=C(CSc1ncccc1C(=O)O)c1ccc2ccccc2c1	2.2µM*	-6%[46.1 µM]	-1%	11µM*
C/C(=N\NC(=O)c1cc(Br)ccc1O)c1ccccn1	0.28µM*	nt	0%	0.4µM*
Clc1ccc2nc(-c3ccccc3)cn2c1	?	nt	0%	11µM*
CCOC(=O)c1cnc(Nc2ccc(OCC)cc2)nc1C	11%	-16%[46.1 µM]	0%	41%
SMILES	Gal4-VP16 FLuc	NPSR antag	B2AR arrestin	RORg inh
Clc1ccc(/C=N/Nc2ncnc3ccccc23)cc1Cl	3.5µM*	-4%[46.1 µM]	?	1.4µM*
O=C1N/C(=N\N=C\c2cccs2)SC1Cc1ccc(Cl)cc1 (centres undefined)	0.63µM*	?	0%	1.1µM*
C=CCC(C)(O)c1ccccc1 (centres undefined)	6%	nt	nt	2%
O=C1c2ccccc2C(=O)C12OC2c1ccc(Cl)cc1Cl (centres undefined)	?	?	-1%	10µM*
CCOCCCNC(=O)c1ccc2c(c1)ncn2-c1cccc(C)c1	-1%	nt	-1%	-22%
CC(/C=N/N1C(=O)CSC1=S)=C\c1ccccc1	5%	-2%	-1%	11µM*
COc1ccc(O)c(/C=N/NC(=O)c2ccc(N3CCCC3=O)cc2)c1	?	nt	0%	2.2µM*
O=C(CCNS(=O)(=O)c1ccc2nsnc2c1)N1CCN(c2ccncc2)CC1	nt	nt	0%	nt

From PubChem
